Values joined by “and” are separate entries in the source; they are usually repeats but may differ in a detail not shown here. Equal entries are not always repeated. Results filed as inconclusive are left out. Active and inactive are the calls of the source. The call rests on the fitted dose curve; in most records, active means well fitted activation curve with a large enough effect; inconclusive means small, poorly fitted or top-dose-only effect; inactive means no such curve, though single readings can be large or run the other way.
Experiment: qHTS for small molecules that induce genotoxicity in ELG1 expressing cells: Confirmatory Assay for Cherry-picked Compounds; further: nearly all actives have a fitted effect of over 35% in size
Conditions: ELG1-luciferase reporter cells, luminescence, 16 h; series mostly up to 46.1 µM
How it was run: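 Activation readout: ONE-Glo luciferase signal from ELG1 reporter cells, 2,000 per well, after 16 hr compound incubation at 37 C. Increased ELG1-driven luminescence reflects genetic stress.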
Potency means the concentration at half of the fitted maximal effect.

**Q.** Which Potency does the source give for COc1ccc(-c2cc3cc4c(cc3cn2)OCO4)cc1 here?
**A.** 1.77 µM (active)

**Q.** Which Potency does the source give for Oc1ccc(/C=C/c2c(F)cccc2F)c2cccnc12 here?
**A.** 9.96 µM (active)

**Q.** For O=C(CSc1nnc(-c2ccc(O)cc2)o1)Nc1ccccc1, which Potency is on record?
**A.** 5 µM (active)

**Q.** For Cc1ccc(-c2nnc(SCC(=O)Nc3ccccc3F)o2)cc1, which Potency is on record?
**A.** 115 nM (active) and 88.9 nM (active)

**Q.** With CC(=O)N1CCc2cc(Br)cc(S(=O)(=O)CCC(=O)Nc3c(C)n(C)n(-c4ccccc4)c3=O)c21 as the compound, how does the Potency read?
**A.** inactive

**Q.** For CN(C)c1ccccc1-c1csc(N2CCC(C(N)=O)CC2)n1, which Potency is on record?
**A.** 1.99 µM (active)

**Q.** Which Potency does the source give for COc1cc(OC)cc(-c2cc3cc4c(cc3cn2)OCO4)c1 here?
**A.** 5.6 µM (active)

**Q.** With CN(C)c1ccc(/C=C/c2ccnc3ccc(F)cc23)cc1 as the compound, how does the Potency read?
**A.** 0.354 µM (active)

**Q.** Which Potency does the source give for Cc1ccc(C)c(N2CCN(C(=O)CCc3nc(-c4cccc(Cl)c4)no3)CC2)c1 here?
**A.** 12.5 µM (active)

**Q.** Which Potency does the source give for O=C(Nc1cc(Cl)ccc1Cl)c1ccc(OC(=O)c2ccco2)cc1 here?
**A.** inactive

**Q.** Which Potency does the source give for c1ccc(-c2cc3cc4c(cc3cn2)OCO4)cc1 here?
**A.** 2.81 µM (active)

**Q.** Which Potency does the source give for CN(Cc1ccco1)c1ncnc2ccc(-c3cccc(Cl)c3)cc12 here?
**A.** inactive

**Q.** Which Potency does the source give for N#Cc1cc2cc3c(cc2nc1SCC(=O)N1CCOCC1)OCCO3 here?
**A.** 0.889 µM (active)

**Q.** For CC(=O)Nc1ccc(SCC(=O)c2cc(C)n(Cc3cccs3)c2C)cc1, which Potency is on record?
**A.** 1.12 µM (active)

**Q.** For O=C(CSCC(=O)N1CCN(c2ccccc2)CC1)Nc1nc(-c2ccc(Cl)s2)cs1, which Potency is on record?
**A.** inactive

**Q.** With CN(C)c1cccc(-c2ccnc(N3CCC(C(N)=O)CC3)n2)c1 as the compound, how does the Potency read?
**A.** 0.5 µM (active)

**Q.** For COc1ccc(-c2cc3cc(F)ccc3cn2)cc1, which Potency is on record?
**A.** 2.23 µM (active)

**Q.** Which Potency does the source give for Cc1nc(Nc2nc3ccccc3o2)nc2c1CCCC2 here?
**A.** 0.706 µM (active)

**Q.** For CN(C)c1ccc(/C=C2\C=Cc3ccccc32)c(F)c1, which Potency is on record?
**A.** 1.41 µM (active)

**Q.** For ICC[n+]1csc2ccccc21, which Potency is on record?
**A.** 14.1 µM (active)

**Q.** For O=C(CSc1ncnc2sccc12)N1CCCCC1, which Potency is on record?
**A.** 15.8 µM (active)

**Q.** For CCn1c(C)cc(C(=O)COC(=O)c2cccnc2SC)c1C, which Potency is on record?
**A.** 9.96 µM (active)

**Q.** With COc1cccc(-c2cc(NCc3cccs3)ncn2)c1 as the compound, how does the Potency read?
**A.** 3.97 µM (active)

**Q.** For CCC1CCCCN1CCCNC(=O)c1ccc2nc(N3CCC(C)CC3)sc2c1 (stereo not drawn), which Potency is on record?
**A.** 0.0706 µM (active)

**Q.** For O=C(CSc1nnc(-c2cccnc2)o1)Nc1ccccn1, which Potency is on record?
**A.** 9.12 µM (active) and 8.89 µM (active)

**Q.** Which Potency does the source give for COCCn1c(C)cc(C(=O)COC(=O)c2cccnc2SC)c1C here?
**A.** 2.23 µM (active)

**Q.** With Cc1ccc2nc3sc(C(=O)NCc4ccco4)cc3cc2c1 as the compound, how does the Potency read?
**A.** 7.05 µM (active)

**Q.** Which Potency does the source give for CSc1ccc(C(=O)c2[nH]c(=O)[nH]c2C)cc1 here?
**A.** 31.5 µM (active)

**Q.** Which Potency does the source give for Cc1ccc2c(c1)C/C(=C/c1ccc(N(C)C)cc1)C2=O here?
**A.** 7.05 µM (active)

**Q.** With Oc1ccccc1-c1cc(-c2ccccc2)n[nH]1 as the compound, how does the Potency read?
**A.** 2.23 µM (active)

**Q.** Which Potency does the source give for COc1ccccc1/C=C/c1nc2ccccc2s1 here?
**A.** 3.97 µM (active)

**Q.** With N#C/C(=C\c1cccnc1)c1ccccn1 as the compound, how does the Potency read?
**A.** inactive

**Q.** For CC(=O)N(C)c1ccc(/C=C2\C=Cc3ccccc32)cc1, which Potency is on record?
**A.** 0.561 µM (active)

**Q.** Which Potency does the source give for O=C(NC1CCCC1)c1cc(-c2cccs2)on1 here?
**A.** 15.8 µM (active)

**Q.** With Clc1ccc(-c2cnnc(-c3ccccn3)n2)cc1 as the compound, how does the Potency read?
**A.** 14.1 µM (active)

**Q.** Which Potency does the source give for COc1ccc(-c2coc3cc(O)cc(O)c3c2=O)cc1 here?
**A.** 9.96 µM (active)

**Q.** Which Potency does the source give for C(=C\c1ccc2ccccc2n1)/c1cccnc1 here?
**A.** 0.25 µM (active)

**Q.** For O=c1c2ccccc2oc2c1oc1ccccc12, which Potency is on record?
**A.** 14.1 µM (active)

From PubChem BioAssay AID720565 (National Center for Advancing Translational Sciences (NCATS), 2013)
